Here are results for six compounds from PubChem BioAssay.

Unmarked numbers belong to inactive results. For part of these data: Results with a measured potency or affinity are listed apart. The list shows a part of the results. Calls of active or inactive are those of the source.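 The calls were made as follows, unless noted: active = primary screen hit whose fluorescence ratio, in both repeats, exceeds the weak agonist control mean by 3 SD; inactive = the rest.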

Assay [1] relates to TRPC4 beta (transient receptor potential cation channel C4), mouse. Briefly: activators of mouse TRPC4 channel, confirmation, cell-based, Fluo4 calcium, HEK293 TRPC4beta/mu-opioid, duplicates, 10 µM (AID 2426;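 active = fluorescence ratio normalized to control raised more than 50% in primary screen plus both repeat runs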). The note with it: Fluo4 calcium fluorescence, at 10 µM; active compounds read high.
In assay [2] the test system is transient receptor potential cation channel C4 beta (TRPC4), mouse. In words: activators of mouse TRPC4 channel, confirmation, cell-based, second round, Fluo4, HEK293 TRPC4beta/mu-opioid, 1 µM (AID 2461;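 active = primary screen active and over 50% activation in each of two duplicate runs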). The conditions noted are these: Fluo4 calcium fluorescence, at 1 µM; active compounds read high.
Assay [3] relates to TRPC4 (transient receptor potential cation channel C4 beta), mouse. In words: positive allosteric modulators of mouse TRPC4, confirmation, cell-based, second round, Fluo-4, HEK293 TRPC4beta/mu-opioid, 1 µM (AID 2554). The conditions noted are these: DAMGO EC20, Fluo-4 calcium flux, at 1 µM; active compounds read high.
Assay [4] concerns TRPC4 beta (transient receptor potential cation channel C4), mouse. In words: positive allosteric modulators of mouse TRPC4, confirmation, cell-based, Fluo-4, HEK293 TRPC4beta/mu-opioid (AID 2555;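 active = primary screen hit whose calcium fluorescence ratio, in both repeats, exceeds the weak agonist control mean by 3 SD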). The note with it: DAMGO EC20, Fluo-4 calcium flux, at 10 µM; active compounds read high. On the technique in general: A change in cytosolic calcium serves as a functional read-out for many receptors and channels.

For assay [5], the target named is Short transient receptor potential channel 4 (Mus musculus) (UniProt Q9QUQ5). In words: inhibitors of mouse TRPC4 channel, confirmation, cell-based, Fluo4, HEK293 TRPC4beta/mu-opioid (AID 2636;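 active = calcium signal cut by more than 3 SD below the full-agonist control yet still positive, in both repeats and the earlier primary screen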). The conditions noted are these: DAMGO, Fluo4 calcium flux, at 10 µM; active compounds read high.
Sequence of Short transient receptor potential channel 4 (Mus musculus) (Q9QUQ5 whole entry, looked up): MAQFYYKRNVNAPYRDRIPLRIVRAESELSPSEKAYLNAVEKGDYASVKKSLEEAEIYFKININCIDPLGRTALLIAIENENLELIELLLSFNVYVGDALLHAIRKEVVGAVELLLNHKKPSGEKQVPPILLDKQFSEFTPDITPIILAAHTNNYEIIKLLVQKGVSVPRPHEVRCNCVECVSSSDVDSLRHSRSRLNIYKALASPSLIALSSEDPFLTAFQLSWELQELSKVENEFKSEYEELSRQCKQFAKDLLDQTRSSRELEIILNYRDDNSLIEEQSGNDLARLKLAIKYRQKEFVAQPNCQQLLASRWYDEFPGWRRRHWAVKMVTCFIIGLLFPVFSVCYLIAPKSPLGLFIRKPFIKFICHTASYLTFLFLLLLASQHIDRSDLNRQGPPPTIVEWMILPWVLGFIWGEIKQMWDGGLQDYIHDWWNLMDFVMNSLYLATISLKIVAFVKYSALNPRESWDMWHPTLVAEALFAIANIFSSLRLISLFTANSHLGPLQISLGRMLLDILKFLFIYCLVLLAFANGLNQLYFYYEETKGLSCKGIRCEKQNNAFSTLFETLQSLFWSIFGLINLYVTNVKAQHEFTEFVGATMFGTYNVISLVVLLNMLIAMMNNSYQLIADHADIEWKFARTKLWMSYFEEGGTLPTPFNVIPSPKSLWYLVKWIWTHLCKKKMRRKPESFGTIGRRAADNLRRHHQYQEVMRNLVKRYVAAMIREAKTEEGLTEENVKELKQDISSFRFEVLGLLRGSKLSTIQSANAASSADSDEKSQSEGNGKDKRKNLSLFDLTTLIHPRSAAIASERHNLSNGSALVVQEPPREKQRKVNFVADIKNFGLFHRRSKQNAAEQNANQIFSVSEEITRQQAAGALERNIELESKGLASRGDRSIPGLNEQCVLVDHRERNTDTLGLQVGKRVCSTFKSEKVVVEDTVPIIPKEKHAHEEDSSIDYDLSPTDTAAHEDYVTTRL
Assay [6] has the same target. In words: inhibitors of mouse TRPC4 channel, confirmation, cell-based, second round, Fluo4, HEK293 TRPC4beta/mu-opioid, 1 µM (AID 2637;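 active = calcium signal ratio cut to more than 3 SD under the fully stimulated control mean yet still positive, in both repeats and the primary screen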). The conditions noted are these: Fluo4 calcium flux, DAMGO, at 1 µM; active compounds read high.
Assay [7] shares this target. Briefly: mouse TRPC4 channel activators, dose response, cell-based, HEK293 TRPC4/mu-opioid, Fluo-4 calcium (AID 434937;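 active = primary screen activator hit with a dose response curve and TRPC4 channel activation at any tested dose; inactive = no activation, no dose response, or not a primary hit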).
Assay [8] shares this target. In words: TRPC4 positive allosteric modulators, dose response, cell-based, HEK293 TRPC4/mu-opioid, Fluo-4 calcium, EC20 DAMGO (AID 434941;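 active = earlier screen potentiator hit that boosts the TRPC4 ion channel at some dose, with a dose response; inactive = no potentiation, no dose response, or not a prior hit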;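 also: calcium entry triggered by an EC20 dose of DAMGO at the co-expressed mu-opioid receptor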).
The target is the same in assay [9]. In words: mouse TRPC4 channel inhibitors, dose response, cell-based, HEK293 TRPC4/mu-opioid, Fluo-4 calcium (AID 434942;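 active = primary screen inhibitor hit that blocks the TRPC4 channel at some tested dose, yielding a dose curve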).
Assay [10] addresses Short transient receptor potential channel 6 (Mus musculus) (UniProt Q61143). Briefly: inhibition of mouse TRPC6 channel, confirmation, selectivity assay for TRPC4 inhibitor project, cell-based, HEK293, membrane potential dye, duplicate (AID 434948;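 active = active in primary screen and both duplicates, each dropping signal beyond three positive-control SD with fluorescence still positive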). The conditions noted are these: HEK293 TRPC6, membrane potential dye fluorescence, at 10 µM, stimulated with maximal-effect acetylcholine; active compounds read high.

Assay [11] shares this target. Briefly: activation of mouse TRPC6 channel, confirmation, selectivity assay for TRPC4 activator project, cell-based, HEK293, membrane potential dye, duplicate (AID 434950;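 active = membrane potential signal rise above negative control mean plus 3 SD in both duplicates, also active in the earlier TRPC4 screen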;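 as to activation: 0% = buffer only wells and 100% = acetylcholine maximal-effect wells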). The note with it: HEK293 TRPC6, membrane potential fluorescence, at 10 µM; active compounds read high.
Assay [12] has the same target. Briefly: TRPC6 potentiation by TRPC4 potentiator hits, confirmation, selectivity assay for TRPC4 potentiator project, HEK293 cells, membrane potential dye, duplicate (AID 434952;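 active = compound raising the membrane signal above positive-control mean plus 3 SD in both repeats, and a primary screen hit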). The conditions noted are these: HEK293 TRPC6, membrane potential dye fluorescence, at 10 µM, maximal acetylcholine added after compound; active compounds read high.
Assay [13] concerns the target Short transient receptor potential channel 4 (Mus musculus) (UniProt Q9QUQ5). Briefly: calcium flux activators in TRPC4/5HT1a cells, counter-screen for TRPC4 activator project, cell-based, second counter screen, HEK293 TRPC4/5HT1a, Fluo-4 (AID 434977;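 active = calcium signal rise above buffer-control mean plus 5 SD in both duplicates, and also a hit in the primary screen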). The note with it: Fluo-4 calcium flux, at 10 µM; active compounds read high.
A short description of assay [14]: calcium flux inhibitors in TRPC4/5HT1a cells, confirmation, counter-screen for TRPC4 inhibitor project, cell-based, second counter screen, HEK293 TRPC4/5HT1a, Fluo-4 (AID 434978;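 active = primary screen active whose calcium signal fell more than 3 SD beyond the full-serotonin control mean in both duplicate plates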;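 as to outcome: serotonin given first at submaximal then at maximal dose after compound preincubation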). The conditions noted are these: Fluo-4 calcium flux, at 10 µM, serotonin added to trigger calcium flux; active compounds read high.
Assay [15] relates to TRPC4 (mouse), co-expressed with 5HT1a in HEK293. In words: calcium flux potentiators in TRPC4/5HT1a cells, confirmation, counter-screen for TRPC4 potentiator project, cell-based, second counter screen, HEK293 TRPC4/5HT1a, Fluo-4 (AID 434979;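 active = signal rise over 3 SD above mean of control wells given weak agonist, in both repeats and first screen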). The note with it: Fluo-4 calcium flux, at 10 µM, serotonin added at its EC20 dose; active compounds read high.
Assay [16] is described as follows: calcium flux activation in mu-opioid HEK293 cells, confirmation, counter-screen for TRPC4 activator project, cell-based, HEK293 mu-opioid receptor line (AID 449723;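 active = hit in primary screen, with calcium signal over 5 SD above buffer well mean in both duplicates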;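 also: counter screen cells carry the mu-opioid receptor alone and lack TRPC4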). The conditions noted are these: Fluo-4 calcium fluorescence, at 10 µM; active compounds read high.
The nature of assay [17]: calcium flux enhancement in mu-opioid HEK293 cells, confirmation, counter-screen for TRPC4 allosteric potentiator project, cell-based, HEK293 mu-opioid receptor line (AID 449724;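 active = calcium signal rise more than 3 SD above the low-dose agonist control mean, in both duplicate plates and the primary screen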;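 also: HEK293 cells carrying mu-opioid receptor only with no TRPC4 channel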). The conditions noted are these: Fluo-4 calcium flux, at 10 µM, compound added before EC20 DAMGO stimulus; active compounds read high.
Assay [18] can be described thus: nonspecific thallium flux increase in parental CHO-K1, confirmation, counter-screen for KCNQ2 potentiator project, cell-based, FluxOR thallium flux, duplicate (AID 2282;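 active = signal rise of at least 3 SD above the untreated control mean, in both duplicate wells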;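 also: counter screen of KCNQ2 potentiator hits so any rise reflects channel-independent effects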). The note with it: parental CHO-K1 cells, FluxOR thallium flux fluorescence; at 10 µM; active compounds read high; zero = vehicle mean+3SD, 100% = vehicle-minus-blank window. (In general: A counterscreen serves to expose hits that act by an unwanted route or on another target.)

The target in assay [19] is Potassium voltage-gated channel subfamily KQT member 1 (Homo sapiens) (UniProt P51787). Briefly: human KCNQ1 channel potentiation off-target, confirmation, selectivity assay for KCNQ2 potentiator project, cell-based, CHO, FluxOR thallium flux (AID 2283;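 active = fluorescence ratio rise of at least 3 SD of vehicle wells above their mean, in both replicate wells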;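 also: 0% = vehicle mean plus 3 SD and 100% = vehicle minus unstimulated blank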). The conditions noted are these: CHO KCNQ1 stable, FluxOR thallium flux fluorescence; at 10 µM; active compounds read high; beyond 3SD, as % of vehicle-control signal.
Sequence of Potassium voltage-gated channel subfamily KQT member 1 (Homo sapiens) (P51787 whole entry, looked up): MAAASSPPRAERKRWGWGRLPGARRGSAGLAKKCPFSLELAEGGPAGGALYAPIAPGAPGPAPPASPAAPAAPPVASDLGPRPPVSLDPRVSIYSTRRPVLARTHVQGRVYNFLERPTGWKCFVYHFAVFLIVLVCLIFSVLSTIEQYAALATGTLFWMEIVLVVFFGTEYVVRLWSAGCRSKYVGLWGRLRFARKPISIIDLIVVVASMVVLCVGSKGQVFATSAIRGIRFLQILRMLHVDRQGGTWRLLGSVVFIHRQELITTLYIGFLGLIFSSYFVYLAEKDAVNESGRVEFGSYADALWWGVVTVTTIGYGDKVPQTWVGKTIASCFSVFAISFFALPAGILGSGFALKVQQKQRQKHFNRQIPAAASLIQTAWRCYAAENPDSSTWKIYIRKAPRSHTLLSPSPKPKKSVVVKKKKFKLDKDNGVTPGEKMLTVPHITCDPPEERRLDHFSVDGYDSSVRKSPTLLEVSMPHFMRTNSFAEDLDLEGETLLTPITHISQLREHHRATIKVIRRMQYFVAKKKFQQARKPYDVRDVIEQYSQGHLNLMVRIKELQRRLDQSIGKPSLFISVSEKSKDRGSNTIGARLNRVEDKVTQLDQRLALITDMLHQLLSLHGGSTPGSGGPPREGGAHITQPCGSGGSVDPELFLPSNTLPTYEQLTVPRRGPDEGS

In assay [20] the target is Potassium voltage-gated channel subfamily KQT member 2 (Rattus norvegicus) (UniProt O88943). In words: rat KCNQ2 channel potentiators, confirmation, cell-based, CHO, FluxOR thallium flux, duplicate (AID 2287;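 active = fluorescence ratio rising 3 SD or more over the vehicle control mean in both replicates, plus primary screen hit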;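 also: peak minus minimum thallium fluorescence divided by baseline after K/Tl stimulus; 0% = vehicle mean plus 3 SD and 100% = vehicle minus unstimulated blank difference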). The conditions noted are these: CHO-KCNQ2 cells, FluxOR thallium flux fluorescence; at 10 µM; active compounds read high.
Assay [21] has the same target. In words: potentiators of retigabine-insensitive KCNQ2 W236L, mechanism study for KCNQ2 potentiator project, cell-based, rat KCNQ2 W236L, CHO, automated patch clamp (AID 2558;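 active = current increase at least 3 SD of the untreated controls above them in both duplicate recordings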). The note with it: at 25 µM; outcome: automated patch clamp current.
A short description of assay [22]: thallium flux activation in parental CHO cells, counter-screen for KCNQ1 potentiator project (AID 493006;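 active = duplicate-averaged activation above buffer control mean plus 5 SD of those controls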;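 also: fluorescence ratio of max minus min over baseline after K+ and Tl+ depolarization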). The note with it: parental CHO-K1 cells, FluxOR thallium flux, at 10 µM; active compounds read high.
Assay [23] concerns the target Potassium voltage-gated channel subfamily KQT member 1 (Homo sapiens) (UniProt P51787). In words: KCNQ1 potassium channel potentiators, confirmation, FluxOR thallium flux, CHO cells, duplicates (AID 493007;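 active = potentiation averaged over duplicate wells exceeding buffer-only control mean by more than 3 SD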;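 also: 0% = buffer-only wells and 100% = R-L3 activator control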). The conditions noted are these: KCNQ1 cell line, FluxOR thallium flux fluorescence, at 10 µM; active compounds read high, % of reference activator effect, buffer zero.
Assay [24] addresses Potassium voltage-gated channel subfamily KQT member 2 (Rattus norvegicus) (UniProt O88943). In words: rat KCNQ2 channel potentiation, selectivity assay for KCNQ1 potentiator project, KCNQ2-CHO-K1 cells (AID 493009;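 active = mean duplicate potentiation above the buffer control mean plus 5 SD of buffer wells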;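 also: assay conditions were tuned for KCNQ1 rather than KCNQ2 modulators; signal is max minus min fluorescence divided by baseline after thallium stimulus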). The note with it: FluxOR thallium flux fluorescence, at 10 µM; active compounds read high, scaled: buffer 0, activator control 100.
Assay [25] concerns the target Potassium voltage-gated channel subfamily KQT member 1 (Homo sapiens) (UniProt P51787). Briefly: KCNQ1 channel current potentiators, confirmation, orthogonal assay for KCNQ1 potentiator project, IonWorks patch clamp, KCNQ1-CHO cells (AID 493184;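 active = current rise at least 3 SD above the untreated control mean in each of two repeat wells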). The conditions noted are these: automated patch clamp current, at 10 µM; active compounds read high. (Patch clamp records ionic current or voltage across a cell membrane.)

Sequence of Short transient receptor potential channel 6 (Mus musculus) (Q61143 whole entry, looked up): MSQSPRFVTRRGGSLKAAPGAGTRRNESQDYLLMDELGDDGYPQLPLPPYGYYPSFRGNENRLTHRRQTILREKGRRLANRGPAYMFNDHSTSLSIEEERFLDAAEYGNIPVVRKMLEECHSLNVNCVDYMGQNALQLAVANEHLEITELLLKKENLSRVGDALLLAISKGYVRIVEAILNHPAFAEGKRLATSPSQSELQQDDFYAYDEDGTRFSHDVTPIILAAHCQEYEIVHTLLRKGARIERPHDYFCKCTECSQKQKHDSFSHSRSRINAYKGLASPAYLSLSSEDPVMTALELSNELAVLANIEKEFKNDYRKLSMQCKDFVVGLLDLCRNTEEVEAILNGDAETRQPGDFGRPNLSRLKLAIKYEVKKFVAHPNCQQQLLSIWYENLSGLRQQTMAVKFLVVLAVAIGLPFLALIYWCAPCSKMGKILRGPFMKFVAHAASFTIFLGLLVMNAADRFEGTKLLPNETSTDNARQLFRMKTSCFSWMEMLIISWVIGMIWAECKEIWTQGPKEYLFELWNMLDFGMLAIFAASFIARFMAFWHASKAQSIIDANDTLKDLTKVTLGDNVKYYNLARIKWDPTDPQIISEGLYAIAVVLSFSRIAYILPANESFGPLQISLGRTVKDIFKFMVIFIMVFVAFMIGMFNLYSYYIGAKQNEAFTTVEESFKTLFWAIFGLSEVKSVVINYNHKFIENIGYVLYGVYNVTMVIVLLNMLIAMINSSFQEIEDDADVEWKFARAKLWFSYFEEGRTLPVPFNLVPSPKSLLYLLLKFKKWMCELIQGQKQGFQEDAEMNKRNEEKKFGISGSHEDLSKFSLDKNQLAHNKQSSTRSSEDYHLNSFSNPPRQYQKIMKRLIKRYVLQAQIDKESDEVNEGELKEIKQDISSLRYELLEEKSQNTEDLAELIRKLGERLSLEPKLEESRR

As for `CCCC(=O)Nc1c(-c2ccccc2)c(=O)c(C)nn1-c1ccc(Cl)cc1`, the outcome in assay [1], in assay [2], in assay [3], in assay [4], in [5] and in assay [6] was inactive. Further, the outcome in assay [7], in assay [8], in [9], in assay [10], in assay [12] and in assay [13] was inactive. Further, the result in [14], in [15], in assay [16] and in assay [17] was inactive. For the same compound, the activation in assay [11] is 33.5% (active).
With `Cc1ccc(-c2csc3ncnc(NCCN4CCOCC4)c23)cc1`, the result in [1], in [2], in assay [3], in assay [4], in [6] and in [7] was inactive. In addition, the outcome in assay [8], in assay [9], in assay [10], in assay [11], in assay [12] and in assay [13] was inactive. Besides, the result in assay [15], in assay [16] and in assay [17] was inactive. In addition, the inhibition (as a rule, the drop in the measured response relative to a control, in per cent) in [5] is 76% (active); in assay [14], 32.6% (active).
`Cc1cc(C)cc(N(CC(=O)Nc2ccc(C)cc2Cl)S(=O)(=O)c2c(C)[nH]c(=O)[nH]c2=O)c1`: the result in [1], in assay [2], in assay [3], in assay [5], in assay [6] and in assay [7] was inactive. Further, the result in assay [8], in assay [9], in assay [10], in assay [11], in assay [12] and in [13] was inactive. In addition, the outcome in assay [14], in [16] and in assay [17] was inactive. The potentiation in assay [4] is 23% (active); in assay [15], 78.6% (active).
For `Fc1cc(F)c2nc(Nc3nc4c(F)cccc4s3)sc2c1`, the activity increase over 3SD of controls in [18] was -5.6%. For the same compound, the activation over 3SD threshold in assay [19] was -15.7%. In addition, in [20], the potentiation, less the hit threshold is 20.5% (active). Also, the outcome in [21] and in assay [25] was inactive. In [22], the activation is 330% (active). The potentiation in [23] was 196% (active); in assay [24] it was 422% (active).
For `c1ccc(Nc2ncnc3sc4c(c23)CCC4)cc1`, the outcome in assay [1], in assay [2], in assay [3], in [4], in assay [5] and in assay [6] was inactive. Also, the result in [7], in assay [8], in [9], in assay [10], in assay [12] and in assay [13] was inactive. For the same compound, the outcome in assay [14], in assay [15], in [16] and in assay [17] was inactive. In addition, in [11], the activation was 30% (active).
On to `CCN(CC)CCN(Cc1cc2cc3c(cc2[nH]c1=O)OCCO3)C(=O)NC1CCCCC1`, for which the result in assay [1], in [2], in assay [3], in assay [4], in assay [5] and in assay [6] was inactive. For the same compound, the outcome in assay [7], in assay [8], in assay [9], in assay [10], in assay [11] and in assay [12] was inactive. In addition, the result in assay [13], in [14], in [15], in assay [16] and in assay [17] was inactive.
